Test systems include SR leukemia; RPMI-8226 leukemia; OVCAR-8 ovarian; OVCAR-5 ovarian; OVCAR-4 ovarian; SK-OV-3 ovarian; IGROV1 ovarian; OVCAR-3 ovarian; HS 578T breast; NCI/ADR-RES ovarian; T-47D breast; BT-549 breast; MDA-MB-435 melanoma; SW-620 colon; MCF7 breast; HCT-116 colon; HCC-2998 colon; KM12 colon.
Common to all, as to assay: NCI-60 one-dose screen, 48 h (100 = growth as untreated, 0 = no growth, -100 = all killed)
What all share (conditions): 10 µM unless noted

This is part of a sample that, as a whole, favours compounds with a hit. Of some 83,000 tested, about 20% had one in any assay.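 A percent growth of 40 corresponds to 60% growth inhibition; 0 means no net growth; -100 means all cells died. Active threshold: below 10.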 Values without a mark were called inactive. The source made the active and inactive calls.

Consider `CC(=O)N(C)C1CCc2c(sc(NC(=O)c3ccc(C(C)(C)C)cc3)c2C(N)=O)C1` (centres undefined), for which the growth in the experiment on SR leukemia is 9.43% (active); with RPMI-8226 leukemia, 81.2%; in the experiment with OVCAR-8 ovarian, 73.8%; with OVCAR-5 ovarian it was 78.9%; in the experiment with OVCAR-4 ovarian it was 41.7%; in the experiment with SK-OV-3 ovarian it was 108%. Moreover, the growth in the experiment with IGROV1 ovarian was 100%; in the experiment on OVCAR-3 ovarian, 83.7%; in the experiment on HS 578T breast, 38.9%; with NCI/ADR-RES ovarian, 79.6%; in the experiment with T-47D breast, 74%; in the experiment with BT-549 breast, 88.2%. The growth in the experiment on MDA-MB-435 melanoma was 83.7%; with SW-620 colon it was 58.2%; in the experiment on MCF7 breast it was 59.8%; in the experiment on HCT-116 colon, 65.1%; with HCC-2998 colon, 108%; with KM12 colon, 64.9%.
`FC(F)(F)c1cc(Nc2cccc(Oc3ccc(NC4=NCCN4)nc3)c2)ccc1Cl`: the growth is -28.1% (active) in the experiment with SR leukemia; -37.6% (active) in the experiment on RPMI-8226 leukemia; 30.8% in the experiment on OVCAR-8 ovarian; 3.8% (active) in the experiment on OVCAR-5 ovarian; 28.2% with OVCAR-4 ovarian; 71% with SK-OV-3 ovarian. Besides, the growth in the experiment with IGROV1 ovarian is -1.17% (active); in the experiment on OVCAR-3 ovarian, -40.3% (active); in the experiment on HS 578T breast, 39.7%; with NCI/ADR-RES ovarian, -10.6% (active); in the experiment with T-47D breast, 23.4%; in the experiment on BT-549 breast, 44.7%. The growth is -40% (active) in the experiment with MDA-MB-435 melanoma; -75.8% (active) with SW-620 colon; -42.5% (active) in the experiment with MCF7 breast; -48.5% (active) in the experiment with HCT-116 colon; -58% (active) in the experiment on HCC-2998 colon; -60.4% (active) with KM12 colon.
Regarding `O=C1Nc2ccccc2/C1=C/c1ccc(COCC2CO2)n1-c1ccc(O)cc1` (centres undefined), the growth was 100% in the experiment with SR leukemia; 95.7% in the experiment with RPMI-8226 leukemia; 101% in the experiment on OVCAR-8 ovarian; 107% in the experiment on OVCAR-5 ovarian; 101% in the experiment on OVCAR-4 ovarian; 114% with SK-OV-3 ovarian. The growth was 104% in the experiment with IGROV1 ovarian; 111% in the experiment with OVCAR-3 ovarian; 104% with HS 578T breast; 106% with NCI/ADR-RES ovarian; 91.4% with T-47D breast; 106% in the experiment with BT-549 breast. Also, the growth in the experiment on MDA-MB-435 melanoma is 103%; with SW-620 colon, 96.2%; in the experiment with MCF7 breast it was 84.6%; in the experiment on HCT-116 colon, 99.2%; in the experiment on HCC-2998 colon, 108%; in the experiment on KM12 colon, 17.8%.
For the molecule `COc1c(N2CC3CCCNC3C2)c(F)cc2c(=O)c(C(=O)N/N=C/c3ccccc3)cn(C3CC3)c12` (centres undefined), the growth with SR leukemia is 8.2% (active); in the experiment on RPMI-8226 leukemia, 73.1%; in the experiment on OVCAR-8 ovarian it was 99.9%; with OVCAR-5 ovarian, 107%; with OVCAR-4 ovarian, 93.1%; with SK-OV-3 ovarian it was 111%. For the same molecule, the growth in the experiment on IGROV1 ovarian was 99.6%; in the experiment on OVCAR-3 ovarian, 102%; in the experiment on HS 578T breast, 97.7%; in the experiment on NCI/ADR-RES ovarian, 104%; in the experiment on T-47D breast, 101%; in the experiment on BT-549 breast, 106%. Further, the growth was 101% in the experiment with MDA-MB-435 melanoma; 102% in the experiment on SW-620 colon; 84.1% in the experiment on MCF7 breast; 81.1% in the experiment with HCT-116 colon; 113% in the experiment on HCC-2998 colon; 101% in the experiment on KM12 colon.
Turning to `CNc1ncc2cc(-c3ccc(-c4ncccc4F)cc3Cl)c(=O)n(CC3OCC(N)CO3)c2n1` (centres undefined), the growth in the experiment with SR leukemia is 32.2%; in the experiment with RPMI-8226 leukemia, 96.1%; in the experiment with OVCAR-8 ovarian, 65.6%; in the experiment on OVCAR-5 ovarian, 44.1%; in the experiment on OVCAR-4 ovarian, 117%; with SK-OV-3 ovarian it was 75.8%. Further, the growth is -2.32% (active) in the experiment on IGROV1 ovarian; 90.7% in the experiment on OVCAR-3 ovarian; 34.6% with HS 578T breast; 79.4% in the experiment on NCI/ADR-RES ovarian; 72.5% in the experiment with T-47D breast; 82.1% in the experiment on BT-549 breast. Besides, the growth is 105% with MDA-MB-435 melanoma; 99.1% in the experiment on SW-620 colon; 101% in the experiment on MCF7 breast; 80.2% with HCT-116 colon; 100% in the experiment on HCC-2998 colon; 95.7% in the experiment on KM12 colon.
With `COc1cc2nc(Cl)nc(Nc3cccc(C4=Nc5c(N)nc(N)nc5NC(c5ccc6c(c5)OCO6)C4)c3)c2cc1OC` (centres undefined), the growth with SR leukemia is 10.3%; with RPMI-8226 leukemia, 41.7%; with OVCAR-8 ovarian, 68.2%; in the experiment on OVCAR-5 ovarian, 112%; with OVCAR-4 ovarian, 97%; with SK-OV-3 ovarian, 112%. Also, the growth is 77.6% in the experiment on IGROV1 ovarian; 63.5% in the experiment on OVCAR-3 ovarian; 82.7% in the experiment on HS 578T breast; 93.1% in the experiment on NCI/ADR-RES ovarian; 68.9% in the experiment with T-47D breast; 76.8% with BT-549 breast. For the same molecule, the growth with MDA-MB-435 melanoma was 88.5%; in the experiment on SW-620 colon, 76.9%; in the experiment with MCF7 breast, 54%; with HCT-116 colon it was 55.3%; with HCC-2998 colon, 74.6%; in the experiment on KM12 colon it was 46.8%.
As for `Cc1ccc2c(c1)Oc1nc(N)c(C#N)c(N)c1C2Sc1ccc(F)cc1` (centres undefined), the growth in the experiment with SR leukemia is -15.6% (active); in the experiment on RPMI-8226 leukemia, -24.1% (active); with OVCAR-8 ovarian, -99.4% (active); in the experiment with OVCAR-5 ovarian, -93.5% (active); with OVCAR-4 ovarian, -99.3% (active); in the experiment with SK-OV-3 ovarian, -94.5% (active). In addition, the growth in the experiment with IGROV1 ovarian is -91.3% (active); in the experiment with OVCAR-3 ovarian, -88.1% (active); in the experiment with HS 578T breast, -38.1% (active); with NCI/ADR-RES ovarian it was -89.4% (active); with T-47D breast it was -47.1% (active); in the experiment with BT-549 breast it was -88.4% (active). Further, the growth was -93.6% (active) in the experiment on MDA-MB-435 melanoma; -63.6% (active) in the experiment with SW-620 colon; -59.7% (active) in the experiment with MCF7 breast; -89.9% (active) with HCT-116 colon; -90.9% (active) with HCC-2998 colon; -91.4% (active) with KM12 colon.
For the molecule `CCO/C=N/C1=C(C#N)C(c2ccc(OC)cc2)c2sc3c(C)cccc3c2O1` (centres undefined), the growth in the experiment on SR leukemia is 17.9%; with RPMI-8226 leukemia, 0.107% (active); with OVCAR-8 ovarian it was 29.3%; with OVCAR-5 ovarian it was 34.4%; in the experiment on OVCAR-4 ovarian it was 85.3%; in the experiment on SK-OV-3 ovarian, 50.3%. For the same molecule, the growth is 27.1% with IGROV1 ovarian; 7.72% (active) in the experiment with OVCAR-3 ovarian; 16.6% with HS 578T breast; 10.9% in the experiment on NCI/ADR-RES ovarian; 34.5% in the experiment on T-47D breast; 35.2% with BT-549 breast. Also, the growth is -21.5% (active) in the experiment on MDA-MB-435 melanoma; 33.5% in the experiment with SW-620 colon; 23.5% in the experiment on MCF7 breast; 12% with HCT-116 colon; 21.1% in the experiment on HCC-2998 colon; 19% in the experiment on KM12 colon.

The values are drawn from PubChem BioAssay (NCI).
